The whole screen tested about 48,000 compounds, of which about 13,000 (27%) showed an effect of 50% or more. Some of the results follow.
Each compound was assayed on Wolbachia pipientis (assay: Anti-Wolbachia Cell-Based Screen). Settings: 5 µM.
Assay type: functional
Design: scale not given: in the data most compounds retested in dose-response had high values
For `CC(=O)N[C@@H]1CN(Cc2nccn2C)C[C@H]1c1ccc(C)cc1`, the “Percent Effect” value was -2.996%. For `O=C1NC2(Cc3ccccc31)CN(CC1CCCC1)C2`, the “Percent Effect” value was 92.98%. `CN(C)C(=O)CCS(=O)(=O)Cc1cc(Cl)c2c(c1)OCCO2` was tested, and the “Percent Effect” value was 3.114%. With `O=C(CCOCc1ccccc1)N1CCCC1c1noc(C2CC2)n1` (stereo not given) the “Percent Effect” value was 14.67%. `COC(C)(C)Cn1ccnc1-c1cccc(C(C)N(C)C)c1` (stereo not given) was tested, and the “Percent Effect” value was 3.994%. With `CCNc1nc2c(s1)C(=O)CN(C(=O)NCc1ccccc1)C2` the “Percent Effect” value was 105.7%. With `COCc1nc2c(o1)CN(C(=O)NCc1ccccc1)C2` the “Percent Effect” value was 27.3%. In the case of `NC(=O)C1CN(C(=O)Nc2ccccc2-c2cccs2)CCO1` (stereo not given), the “Percent Effect” value is reported as -5.73%. `Cc1oncc1C(=O)N1CC[C@H]2CO[C@H](CN3CCCC3)[C@H]2C1` was tested, and the “Percent Effect” value was 2.112%. In the case of `CCOC(=O)C(C)NC(=O)CCSc1ccc(F)cc1` (stereo not given), the “Percent Effect” value is reported as 5.779%. `COc1ccsc1C(=O)NC1CCN(c2cccc(F)c2)CC1` was tested, and the “Percent Effect” value was 98.27%. With `O=C(CNc1nc(C2CC2)ns1)N1CCc2sccc2C1` the “Percent Effect” value was -3.427%. In the case of `CN(C)C(=O)CCS(=O)(=O)Cc1cc(Cl)c2c(c1)OCO2`, the “Percent Effect” value is reported as 106.6%. For `CCc1cc(NCCc2cnccn2)n2nc(C)c(C)c2n1`, the “Percent Effect” value was -4.525%. `COCCN1CCC(C(=O)N(C)Cc2cccc(Cl)c2)C1` (stereo not given) was tested, and the “Percent Effect” value was -62.62%. `C[C@@H]1CN(C(=O)C2CCOCC2)C[C@]12CCN(c1cccnc1)C2=O.O=C(O)C(F)(F)F` was tested, and the “Percent Effect” value was -10.36%. In the case of `CN(C)C(=O)CCC1CCCN(Cc2ccc(-c3cccnc3)cc2)C1` (stereo not given), the “Percent Effect” value is reported as -4.388%. For `Cn1cncc1CN1CC[C@](C)(O)[C@@H](Oc2cccc(F)c2)C1`, the “Percent Effect” value was 104.7%. With `CN1CCN(CCNC(=O)C(OC2CCCC2)c2ccccc2)CC1` (stereo not given) the “Percent Effect” value was -1.077%. For `Cn1ccc(CN2CCC(OCc3ccccc3)CC2)cc1=O`, the “Percent Effect” value was 85.88%. In the case of `OCc1cc2ccccc2nc1NC1CC=CC1`, the “Percent Effect” value is reported as -7.436%. With `CCn1cc2c(n1)CN(Cc1ccc(F)cc1)CC2COCC1CC1.O=C(O)C(F)(F)F` (stereo not given) the “Percent Effect” value was -4.171%. With `COc1cccc(-c2noc(C3CCN(Cc4cccs4)C3)n2)c1.Cl` (stereo not given) the “Percent Effect” value was 4.787%. `Cc1ccc(CNC2(Cc3cc(C(C)(C)O)on3)COC2)o1` was tested, and the “Percent Effect” value was -11.3%. For `Cc1nnc([C@@H]2CC[C@@H]3[C@@H](CCN3S(=O)(=O)C3CC3)O2)o1`, the “Percent Effect” value was 10.23%. For `C[C@@H]1CN(C(=O)c2cnc(C3CC3)nc2)CC[C@@]1(O)C1CCOCC1`, the “Percent Effect” value was -14.06%. In the case of `Cc1nc(N(C)C)nc2c1COCC21CCN(C(=O)C2CC2)C1` (stereo not given), the “Percent Effect” value is reported as 112%. For `Cc1ccc2cc(C(=O)N3CCCCC3c3nc[nH]n3)ccc2n1` (stereo not given), the “Percent Effect” value was -6.785%. `CN(Cc1nnc2ccccn12)C(=O)NC1CCCCC1` was tested, and the “Percent Effect” value was -15.02%. For `CNC(=O)COc1c(C(C)=O)ccc(Cl)c1Cl`, the “Percent Effect” value was -15.04%. With `CCn1cnnc1CNC(=O)NCC(O)c1ccc(OC)cc1` (stereo not given) the “Percent Effect” value was 3.56%. For `c1cnnc(NCC2CN(CCn3cncn3)CCO2)c1` (stereo not given), the “Percent Effect” value was -18.76%. In the case of `Cl.O=C(N1CCCC1)N1CCc2c(CNc3ncccn3)cncc2C1`, the “Percent Effect” value is reported as -8.095%. With `COCCN1CCC2(CCN(Cc3nccs3)CC2)C1=O` the “Percent Effect” value was -0.9039%. For `CCn1c(CC2CCN(C(=O)C3CC(C(C)C)=NO3)CC2)nn(C)c1=O` (stereo not given), the “Percent Effect” value was 5.338%. `Cc1nc(NC(=O)N(C)Cc2ccoc2)nn1C` was tested, and the “Percent Effect” value was -1.976%. In the case of `CCOCCOC(C)C(=O)NCc1ccc(N2CCCCC2)cc1` (stereo not given), the “Percent Effect” value is reported as -8.198%. For `c1cnc(NCC2Cn3nnc(-c4ccsc4)c3CO2)nc1` (stereo not given), the “Percent Effect” value was -8.794%. For `COC1CCCN(C2CCN(c3cccc(-c4csc(C)n4)c3)CC2)C1` (stereo not given), the “Percent Effect” value was 10.88%. In the case of `COc1ccc(N(C)C(=O)C2CN(C)CCO2)cc1Cl` (stereo not given), the “Percent Effect” value is reported as 4.765%. With `CCNC(=O)C(C)Oc1ccc(N(C)S(C)(=O)=O)cc1` (stereo not given) the “Percent Effect” value was 35.45%. With `Cc1cc(=O)n(CC(=O)NC2CCCCC2)c2ccccc12` the “Percent Effect” value was -8.945%. With `Cc1cnccc1NCCn1ccnc1C1CCOC1` (stereo not given) the “Percent Effect” value was -4.825%. For `O=C(NCC[S+]([O-])c1ccccc1)c1ccc2[nH]c(=O)[nH]c2c1` (stereo not given), the “Percent Effect” value was 103.1%. For `O=C(NCc1ccco1)Nc1ccc2nc(N3CCOCC3)oc2c1`, the “Percent Effect” value was -0.2531%. `CNS(=O)(=O)CC1CCCN1c1ccc(Br)cn1` (stereo not given) was tested, and the “Percent Effect” value was -12.02%. `Cc1cnc(N2CCCC(O)C2)nc1-c1ccnn1C` (stereo not given) was tested, and the “Percent Effect” value was -3.995%. In the case of `O=C(c1cnc(-c2cccs2)s1)N1CCCC(n2ccnc2)C1` (stereo not given), the “Percent Effect” value is reported as 98.86%. For `COc1ncccc1C(=O)N1CCCC1c1c(C)nn(C)c1Cl` (stereo not given), the “Percent Effect” value was 89.91%. `O=C(c1cncc(Br)c1)N1CCCc2ccc(F)cc21` was tested, and the “Percent Effect” value was 6.203%. With `O=C(CCOCC(F)(F)F)NS(=O)(=O)c1cccnc1` the “Percent Effect” value was 3.556%. With `c1ccc(Cn2ccnc2CN2CCCC2c2noc(C3CC3)n2)cc1` (stereo not given) the “Percent Effect” value was 9.89%. In the case of `Cc1cc(C(=O)NS(=O)(=O)Cc2ccon2)c(C)n1C(C)C`, the “Percent Effect” value is reported as 19.94%. `Cn1cc(C2CCCN2c2ncnc3[nH]ccc23)cn1` (stereo not given) was tested, and the “Percent Effect” value was -13.62%. `Cc1cccc(N2Cc3c(NC4CCCC4)ncnc3N(C)CC2=O)c1` was tested, and the “Percent Effect” value was 95.74%. For `O=C(c1cnc(NCCC2CCCO2)c(Cl)c1)N1CCCCC1` (stereo not given), the “Percent Effect” value was -6.452%. `CCCc1noc(CCCC(=O)N2CCCC(n3ccnc3C)C2)n1` (stereo not given) was tested, and the “Percent Effect” value was -4.622%. For `CC(C)(C)CC(=O)N1CSCC1C(=O)NCc1cccc(C#N)c1` (stereo not given), the “Percent Effect” value was -25.6%. In the case of `Fc1ccc(F)c(CN2CCC(c3n[nH]c4ncccc34)CC2)c1.O=C(O)CC(O)(CC(=O)O)C(=O)O`, the “Percent Effect” value is reported as 96.71%. In the case of `CSc1ccc(CNC(=O)NCC(O)c2cccc(F)c2)cc1` (stereo not given), the “Percent Effect” value is reported as 106.1%. With `Cc1nn(C)c(C)c1C1CCCN1CC(=O)NC(C1CC1)C1CC1` (stereo not given) the “Percent Effect” value was 8.112%. `Cc1cc(CN2CCN(CC(O)C(C)(C)C)CC2)no1` (stereo not given) was tested, and the “Percent Effect” value was -2.656%. For `Cc1cc(C)n(-c2cncc(N3CCN(C(=O)C(C)C)CC3)n2)n1`, the “Percent Effect” value was -1.845%. `Cc1cc(C(N)=O)ccc1NC(=O)N1CCN(c2cccs2)CC1` was tested, and the “Percent Effect” value was 1.471%. `CC(C)Nc1nc(O)cc(C(C)n2ncc3ccccc3c2=O)n1` (stereo not given) was tested, and the “Percent Effect” value was 144.2%. `CN(C)CCN1CCO[C@H]2CN(C(=O)c3ccsc3)C[C@H]21.O=C(O)C(F)(F)F.O=C(O)C(F)(F)F` was tested, and the “Percent Effect” value was 117.2%. In the case of `CCc1ccccc1C(=O)N1CCCC1CC(=O)c1cnn(C)c1` (stereo not given), the “Percent Effect” value is reported as 88.86%. With `CC(=O)Nc1nc(CN2CCOC(Cn3cccn3)C2)cs1` (stereo not given) the “Percent Effect” value was 107.9%. In the case of `CCCn1nc(C2CCNCC2)n(Cc2ccccc2)c1=O`, the “Percent Effect” value is reported as -22.36%. With `Cc1nsc(NC2CC(=O)N(C(C)(C)C)C2)n1` (stereo not given) the “Percent Effect” value was -3.11%. For `O=C(OCc1ccccc1)C1CCCN1Cc1nc(C2CC2)no1` (stereo not given), the “Percent Effect” value was 13.28%. `CN(C)c1nccc(C2CN(S(C)(=O)=O)C2)n1` was tested, and the “Percent Effect” value was 62.66%. `COc1ccccc1OC1(C(=O)O)CCN(c2cnccn2)CC1` was tested, and the “Percent Effect” value was -132.5%. `Fc1ccc(-c2nnc(CN3CCOC(Cn4cncn4)C3)o2)cc1` (stereo not given) was tested, and the “Percent Effect” value was -1.88%. For `CC(C)n1cc(CN2CCCN(C(=O)c3ccc[nH]3)CC2)cn1`, the “Percent Effect” value was -9.453%. With `CCc1csc(C2CCCN(C(=O)c3ccc(=O)n(CC)n3)C2)n1` (stereo not given) the “Percent Effect” value was 101.1%. In the case of `Cc1oncc1C(=O)N1CCc2ncnc(-c3cnn(C)c3)c2CC1.O=C(O)C(F)(F)F`, the “Percent Effect” value is reported as 102.6%. `Cc1cnn(CC2CCCN2Cc2cc(=O)n3ccccc3n2)c1` (stereo not given) was tested, and the “Percent Effect” value was 2.976%. With `CCCN1CCCn2nc(CNS(=O)(=O)c3cccc(C#N)c3)cc2C1` the “Percent Effect” value was 3.103%. For `O=C(c1cccs1)N1CCC2(CC1)CCN(S(=O)(=O)C1CC1)CC2`, the “Percent Effect” value was 97.11%. With `CCn1cc(CN(C)C(=O)c2cccc(CCC(C)(C)O)c2)cn1` the “Percent Effect” value was -2.58%. `CCc1cnc(CN(C)C(=O)NC2CCN(CC3CC3)C2)s1` (stereo not given) was tested, and the “Percent Effect” value was -7.872%. With `O=C1CC2(CCN(C(=O)C3CCCCC3)C2)Nc2ccccc2N1` (stereo not given) the “Percent Effect” value was 102.3%. `Cc1c(NCc2ccc(C#N)cc2)cccc1S(=O)(=O)NC1CC1` was tested, and the “Percent Effect” value was -7.698%. With `CCOc1ccccc1Oc1ccc(CN)cn1` the “Percent Effect” value was 5.762%. In the case of `CNc1ncc(CN(C)c2nccc(CCC(F)(F)F)n2)cn1`, the “Percent Effect” value is reported as -7.876%. `CC(C)C(O)C(=O)N1CCC2(CC1)c1nc[nH]c1CCN2S(C)(=O)=O` (stereo not given) was tested, and the “Percent Effect” value was -6.881%. With `COc1ccc(N2CCC(N(C)C(=O)C(C)SC)CC2)cc1` (stereo not given) the “Percent Effect” value was 1.657%. With `CCNc1cc2c(nn1)CCN(C(=O)C1COc3ccccc3C1)C2` (stereo not given) the “Percent Effect” value was 3.402%. With `O=c1[nH]nc(CNc2ncc(Cl)cn2)[nH]1` the “Percent Effect” value was -6.867%. In the case of `Cc1cccc(-c2noc([C@@H]3C[C@@H](O)CN3C)n2)c1`, the “Percent Effect” value is reported as -0.5094%. In the case of `NS(=O)(=O)N1CCc2ccc(NC(=O)CCc3ccncc3)cc21`, the “Percent Effect” value is reported as -8.791%. In the case of `CCN1C[C@H]2C3(CCN(C(=O)NC(C)C)CC3)CC[C@@]2(C(=O)NC)C1.O=C(O)C(F)(F)F`, the “Percent Effect” value is reported as -18.02%. For `CN(C)CCN1CCOC2(CCN(c3nccs3)CC2)c2ccccc21`, the “Percent Effect” value was -12.88%. For `Cn1c(Cn2cccn2)nnc1C1CCCN(c2ccncc2F)C1` (stereo not given), the “Percent Effect” value was 5.271%.

From ChEMBL document CHEMBL3988442, “University of Dundee, Small-Polar-MMV Screening Library” (2021)
